Each structure is given as a SMILES string. Results filed as inconclusive are left out. Entries that show only a call come without a potency. Unmarked numbers belong to inactive results. Calls of active or inactive are those of the source. Calls come from the whole dose curve.
Potency is the fitted concentration of half-maximal effect.

The assay is described as follows: qHTS assay to identify small molecule agonists of H2AX - cell viability counter screen (AID 1224847). For activity change, negative = cytotoxicity: top concentration of the series differs between compounds. Note: nearly all actives have a fitted effect of over 30% in size. As to conditions: CHO-K1 viability, CellTiter-Glo luminescence, 3 h; series mostly up to 154 µM. The text has this: National Center for Advancing Translational Sciences [NCATS]
NIH Chemical Genomics Center [NCGC]
U.S. Environmental Protection Agency [EPA]
National Institutes of Environmental Health Sciences [NIEHS]
National Toxicology Program [NTP]
U.S. Food and Drug Administration [FDA]
HTRF phospho-H2AX (Ser139) assay (Cisbio Bioassays, US) enables the quantitative detection of the histone variant H2AX when phosphorylated on serine 139. When double-stranded DNA breaks, either by ionizing radiation or endogenous physiological processes, H2AX becomes phosphorylated at Ser139. This phospho-Ser139 serves as a sensitive biomarker for the detection of such breaks, localizing the site of DNA repair. So, HTRF phospho-H2AX Ser139 is a pertinent assay to study genome stability, the cell cycle, DNA repair, and it serves as a biomarker for cancer, and to understand aging. Wild type CHO-K1 cells were used to identify the inducers of Phospho-H2AX Ser 139 from the Tox21 compound collections. Also cytotoxicity of the Tox21 10K compound library against the CHO-K1 cell line was tested by measuring the cell viability using CellTiter-Glo assay (Promega, Madison, WI).
Tox21 Assay Protocol Summary:
The CHO-K1 cells suspended in culture medium containing 10% FBS were dispensed at 1000 cells/ 3 ul/well in 1536-well white wall/solid bottom plates (Greiner Bio-One North America, NC) using a Multidrop Combi (Thermo Fisher Scientific Inc., Waltham, MA). After the assay plates were incubated at 37C overnight, 23 nl of compounds at 15 concentrations (from 5-48 columns) or positive control (from 1 to 4 columns) were transferred to the assay plates using a Pintool station (Wako, San Diego, CA) into each well resulting in a final DMSO concentration of 0.76%. After 3hr incubation at 37C, 3 uL/well CellTiter-Glo luminescent cell viability reagent (Promega Corporation, Madison, WI) was added using a Flying Reagent Dispenser (FRD) (Aurora Discovery, CA). After incubation at room temperature for 30 min, the luminescence intensity was read using a ViewLux plate reader (PerkinElmer, Waltham, MA).
A general note: qHTS replaces the single test concentration by a dilution series.
Regarding `O=C(O)CCC(=O)c1ccc(-c2ccccc2)cc1`, the Potency entry is “inactive”.

For `CC(C)Cc1ccc(CC(=O)O)cc1`, the Potency result is “inactive”.

Consider `CC(C)(C)CCCCCCOC(=O)c1ccccc1C(=O)OCCCCCCC(C)(C)C`, for which the Potency entry is “inactive”.

As for `O=C(Nc1ccc(C(=O)O)c(O)c1)c1ccccc1`, the Potency entry was “inactive”.

With `COc1ccc(N)c([N+](=O)[O-])c1`, the Potency entry is “inactive”.

As for `CC(C)(C)C(O)/C=C/c1ccc2c(c1)OCO2` (stereo not given), the Potency result is “inactive”.

Turning to `Cc1ccc(N(CC2=NCCN2)c2cccc(O)c2)cc1`, the Potency entry was “inactive”.

On to `Nc1ccc(F)cc1`, for which the Potency entry is “inactive”.

For `O=S(=O)(Cl)c1c(Cl)cccc1Cl`, the Potency entry was “inactive”.

As to `Cc1ccc(N(CCO)CCO)cc1`, the Potency entry is “inactive”.

Regarding `CCC(CO)(CO)[N+](=O)[O-]`, the Potency entry is “inactive”.

With `CC(=O)OCC1=C(C(=O)O)N2C(=O)[C@@H](NC(=O)CSc3ccncc3)[C@H]2SC1`, the Potency result is “inactive”.

Consider `CN=C(N)NC(=O)Nc1c(C)cccc1C`, for which the Potency result is “inactive”.

For `Cc1ccc2c(c1)CCCN2`, the Potency result is “inactive”.

`C1CCCCC1`: the Potency result was “inactive”.

Take `O=C(C(=O)c1ccco1)c1ccco1`: the Potency entry was “inactive”.

Turning to `CCCCCCCCCCCCCCN(C)C`, the activity change, negative = cytotoxicity was 0.248% [at 31.6 µM].

Take `CC(=O)NCCO`: the Potency entry is “inactive”.

Turning to `CC(=O)c1ccc[nH]1`, the Potency entry is “inactive”.

For the compound `CCCC(=O)OC(=O)CCC`, the Potency entry is “inactive”.

Regarding `CCN(Cc1cccc(S(=O)(=O)O)c1)c1ccc(C(=C2C=CC(=[N+](CC)Cc3cccc(S(=O)(=O)O)c3)C=C2)c2ccc(O)cc2S(=O)(=O)[O-])cc1`, the Potency is 19.4 µM (active).

Turning to `COc1ccc(C)cc1`, the Potency result is “inactive”.

Consider `Cc1c(C2(c3cc(Br)c(O)c(Br)c3C)OS(=O)(=O)c3ccccc32)cc(Br)c(O)c1Br`, for which the Potency is 9.77 µM (active).

As to `CC(=O)OCC(=O)[C@@]1(OC(C)=O)[C@@H](C)C[C@H]2[C@@H]3C[C@H](F)C4=CC(=O)C=C[C@]4(C)[C@@]3(F)[C@@H](O)C[C@@]21C`, the Potency entry is “inactive”.

Regarding `CCOc1ncc(F)c(=O)[nH]1`, the Potency result is “inactive”.

For `CCO[Si](C)(CCCOCC1CO1)OCC` (stereo not given), the Potency result is “inactive”.

`CC(C)c1ccc(C(=O)N=C(N)N)cc1S(C)(=O)=O`: the Potency result was “inactive”.

With `Cc1cc([N+](=O)[O-])ccc1N`, the Potency result is “inactive”.

In the case of `CC(C)(C)C1(CCc2ccc(Cl)cc2)CO1` (stereo not given), the Potency entry is “inactive”.

`Cc1ccc(S(=O)(=O)NC(=O)NC2CCCCC2)cc1`: the Potency entry is “inactive”.

For the compound `O=c1[nH]c2cc(C(F)(F)F)c(N3CCOCC3)cc2n(CP(=O)(O)O)c1=O`, the Potency result was “inactive”.

`CC[C@@H](CO)NCCN[C@@H](CC)CO`: the Potency result is “inactive”.

As to `CCN(CC)CCOC(=O)C(c1ccccc1)c1ccccc1`, the Potency result was “inactive”.

Regarding `O=C(NC(Cc1cc(=O)[nH]c2ccccc12)C(=O)O)c1ccc(Cl)cc1` (stereo not given), the Potency result is “inactive”.

`CC(C)(O)CCc1ccccc1`: the Potency entry was “inactive”.

For the compound `COC(CC(C)CCCC(C)(C)O)OC` (stereo not given), the Potency entry was “inactive”.

As for `O=C(NS(=O)(=O)/C=C/c1ccccc1)c1ccc(F)cc1Cl`, the Potency entry was “inactive”.

On to `O=C(O)CO`, for which the Potency entry is “inactive”.

In the case of `CC(C)N(C)C`, the Potency result is “inactive”.

As to `Cc1ccc2c(c1[N+](=O)[O-])C(=O)c1ccccc1C2=O`, the Potency result is “inactive”.

For the origin of these results see PubChem BioAssay (Tox21).
